Several values for one entry are separate records, joined by “and”; a condition that tells them apart may be missing. Equal entries are not always repeated. Inconclusive results are not listed. Some compounds were tested as several samples or in several runs, with calls that do not always agree. Activity calls are given as the source filed them. Calls come from the whole dose curve.
Target: 5-hydroxytryptamine receptor 2A (Homo sapiens) (UniProt P28223)
Test: 5-hydroxytryptamine receptor 2A (HTR2A) small molecule antagonists, cell-based qHTS assay (AID 1963586); note: nearly all actives have a fitted effect of over 45% in size
Conditions: HTR2A-CHO cells, DOI-induced calcium flux, fluorescence; series mostly up to 61.5 µM; activity, negative = inhibition: at the top concentration
Source text: National Center for Advancing Translational Sciences [NCATS]
Division of Preclinical Innovation [DPI]
U.S. Environmental Protection Agency [EPA]
National Institutes of Environmental Health Sciences [NIEHS]
National Toxicology Program [NTP]
U.S. Food and Drug Administration [FDA]
The HTR2A receptor is a subtype of the 5-HT2 receptor that belongs to the serotonin receptor family and is a G protein-coupled receptor (GPCR). The HTR2A-CHO cell line stably expressing human 5-hydroxytryptamine receptor 2A (HTR2A) can be used for screening antagonists of interactions between 5-HT2 and its ligands. The HTR2A-CHO calcium flux assay is a homogeneous fluorescence-based assay for detecting the intracellular calcium level using FDSS kinetic plate reader system.
Tox21 Assay Protocol Summary:
HTR2A-CHO cells were dispensed at 2000 cells/3uL/well in 1536-well black-clear bottom plates using a Multidrop Dispenser. After the assay plates were incubated at a 37 C/5% CO2 incubator for 18 h, 3 uL of Dye Loading Buffer was transferred to the assay plate by a Flying Reagent Dispenser. The assay plates were incubated at 37 C for 1h. For antagonist mode, 23 nL of compounds dissolved in DMSO, positive controls or DMSO only was transferred to the assay plate by a pin tool. After 5 min incubation at room temperature, 1.5 uL of 4-Iodo-2,5-dimethoxy-alpha-methylbenzeneethanamine hydrochloride (DOI) at 4nM was added to each well. The fluorescence intensity in the plates was measured using FDSS 7000EX kinetic plate reader for 3 min at 1 sec intervals.
% is set by controls: 0 for no effect and ±100 for the full control effect; potency is the fitted concentration of half-maximal effect.

5-hydroxytryptamine receptor 2A (Homo sapiens), sequence (P28223 whole entry, looked up): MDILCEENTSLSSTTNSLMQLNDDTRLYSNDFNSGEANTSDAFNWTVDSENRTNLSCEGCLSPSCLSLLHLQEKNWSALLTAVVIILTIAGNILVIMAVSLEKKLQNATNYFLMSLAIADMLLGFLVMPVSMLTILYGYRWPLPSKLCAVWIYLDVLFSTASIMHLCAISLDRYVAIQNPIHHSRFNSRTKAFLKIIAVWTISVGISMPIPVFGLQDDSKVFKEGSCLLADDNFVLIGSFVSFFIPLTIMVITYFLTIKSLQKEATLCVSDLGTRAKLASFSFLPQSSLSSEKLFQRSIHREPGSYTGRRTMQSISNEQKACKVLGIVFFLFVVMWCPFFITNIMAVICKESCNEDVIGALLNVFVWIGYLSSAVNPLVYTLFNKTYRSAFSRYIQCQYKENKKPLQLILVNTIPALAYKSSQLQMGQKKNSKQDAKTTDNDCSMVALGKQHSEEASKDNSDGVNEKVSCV

| SMILES | Potency | activity, negative = inhibition |
| --- | --- | --- |
| CC[N+]1(C)CCCC1 | inactive |  |
| Cc1cccc(N=Nc2ccc(N(C)C)cc2)c1 | inactive |  |
| Cc1ccc2ccccc2c1 |  | 2.51% (inactive) |
| O=C(Cl)c1ccccc1 |  | 19.4% (inactive) |
| CN(C)c1ccccc1 | inactive |  |
| CCOP(=S)(OCC)SCCSCC | inactive |  |
| Nc1ccccc1Cl |  | 49.3% (inactive) |
| O=P(OCCCl)(OCCCl)OCCCl |  | 5.46% (inactive) |
| CC1(C)CC(=O)CC(C)(C)N1[O] |  | -15.3% (inactive) |
| CNC(=O)NC(O)C(Cl)(Cl)Cl (stereo not given) |  | 50.1% [at 28.5 µM] (inactive) |
| O=C(O)CC[N+](=O)[O-] | inactive |  |
| CCCC(=O)Cl |  | -18.3% (inactive) |
| O=C(NCNC(=O)NC1C(=O)NC(=O)N1CO)NC1C(=O)NC(=O)N1CO (stereo not given) |  | 6.09% (inactive) |
| CCCCOC(=O)c1ccccc1C(=O)OCc1ccccc1 | inactive and 5.9 nM (active) |  |
| c1ccc2c(c1)sc1ccccc12 | inactive |  |
| OCC1CO1 (stereo not given) | inactive |  |
| COc1cc(N)c(Cl)cc1C(=O)NC1CN2CCC1CC2 (stereo not given) | 5.79 µM (active) |  |
| CCC(=O)OC1(c2ccccc2)CCN(C)CC1 |  | 8.51% (inactive) |
| CCN(N=O)C(N)=O | inactive |  |
| C[N+]1(C)CCCCC1 |  | -21.6% (inactive) |

| SMILES | Potency | activity, negative = inhibition |
| --- | --- | --- |
| CN(C)c1ccc(N=O)cc1 | inactive |  |
| CN(C)C(=O)Nc1cccc(C(F)(F)F)c1 | inactive |  |
| CCOC(=O)c1cncn1C(C)c1ccccc1 (stereo not given) |  | 4.45% [at 28.5 µM] (inactive) |
| COc1cccc(C=O)c1 |  | 14.8% (inactive) |
| ClC1=C(Cl)C2(Cl)C3C(Cl)C(Cl)CC3C1(Cl)C2(Cl)Cl (stereo not given) |  | 43.7% (inactive) |
| CCN(C)N=O |  | 30.3% (inactive) |
| CCCCCCCCCC(CC)c1ccc(S(=O)(=O)O)cc1 (stereo not given) | inactive and 37.5 µM (active) |  |
| O=C(O)c1ccc(=O)[nH]c1 |  | 7.22% [at 28.5 µM] (inactive) |
| CN(CCO)CCO |  | 57.8% (inactive) |
| Cc1cccc(C)c1N |  | 8.33% (inactive) |
| CCCCCCCCCCCCCC[P+](CCCCCC)(CCCCCC)CCCCCC | inactive |  |
| CCCCOP(=O)(CCCC)OCCCC |  | -19.8% (inactive) |
| CNC(=O)Oc1c(C(C)(C)C)cc(C)cc1C(C)(C)C |  | 3.4% (inactive) |
| Cc1ncc2n1-c1ccc(Cl)cc1C(c1ccccc1F)=NC2 |  | 3.5% [at 28.5 µM] (inactive) |
| O=C(NCc1cccnc1)Nc1ccc([N+](=O)[O-])cc1 | 3.75 µM (active) |  |
| ClC(Cl)=C(c1ccc(Cl)cc1)c1ccc(Cl)cc1 | inactive |  |
| CC(Br)C(=O)O (stereo not given) | inactive |  |
| CC(Oc1ccc(Cl)cc1Cl)C(=O)O (stereo not given) | inactive |  |
| OCC(Cl)CCl (stereo not given) |  | 47.3% (inactive) |
| CCn1cc[n+](C)c1 | inactive |  |

From PubChem BioAssay (Tox21)
